# Screening data: PubChem BioAssay, National Center for Advancing Translational Sciences (NCATS)
# In the library only some 19% were active in any assay of this set; here they are far more common.
# Pf growth 48h = inhibits P. falciparum growth in the first generation, 48 h; actives 5.9% (n = 310,000); P. falciparum luciferase growth in erythrocytes, 48 h; Potency, µM (highest dose often 28.7 µM), for the others: top-dose activity change, negative = inhibition, usual class: inhibitors; further: potency means the concentration at half of the fitted maximal effect; on the % scale 0 is the no-effect control and ±100 the full control effect
#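 Here the parasites carry a stable luciferase gene and grow inside erythrocytes in Albumax-based RPMI medium with compound for one erythrocytic cycle. Activity is scored as loss of luminescent signal.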
# Shiga inhibitor = blocks Shiga toxin action in Vero cells. inhibition, % at 38.7 µM. actives 9.2% (n = 290,000). Vero cells, Shiga toxin protein synthesis inhibition reporter; in the data active means inhibition mostly above about 28%, no sharp cut-off; inactive means mostly below about 43%; further: 0% is about no effect
# SARS PLpro yeast = SARS-CoV PLP inhibition in yeast; S. cerevisiae expressing SARS-CoV PLpro, growth rescue; Potency, µM (top dose mostly 32.9 µM), for inactives: at the highest dose activity, positive = growth rescue, actives largely listed as activators; actives 0.19% (n = 330,000); calls by dose curve; further: potency means the concentration at half of the fitted maximal effect; 0% is about no effect; nearly all actives have a fitted effect of over 55% in size
# CHX counter = counter-screen hit for Shiga toxin inhibitors, cycloheximide. max response, %. cell reporter, cycloheximide protein synthesis inhibition counterscreen. actives 12% (n = 300,000); in the data active means max response mostly above about 13%, no sharp cut-off; inactive means mostly below about 14%; further: read at 38.3 µM for the half of the compounds with a filed dose; 0% is about no effect
# Pf growth 96h = P. falciparum growth inhibition at 96 hour, primary screen for plastid delayed-death inhibitors | P. falciparum luciferase reporter growth, 96 h | Potency, µM (doses to about 28.7 µM), for the others: at the top dose activity change, negative = inhibition, hits mostly inhibitors | actives 6.9% (n = 320,000); further: potency means the concentration at half of the fitted maximal effect; on the % scale 0 is the no-effect control and ±100 the full control effect
#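 P. falciparum expressing integrated firefly luciferase, in erythrocytes at 2% hematocrit, 0.05% parasitemia, incubated with compounds 96 h at 37 C, 5% CO2. Growth inhibition read as loss of luminescence; two-generation exposure targets delayed-death apicoplast inhibitors.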
# AMA1 RON2 block = AMA1-RON2 (P. falciparum) interaction inhibition; AlphaScreen AMA1-biotinylated RON2 peptide binding; Potency, µM (titrated, usually from 58.2 µM), for inactives: at the highest dose activity change, negative = inhibition, most hits filed as inhibitors; actives 0.2% (n = 360,000); AID 720542;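 further: potency means the concentration at half of the fitted maximal effect; 0% = vehicle wells and -100% = peptide control; nearly all actives have a fitted effect of over 45% in size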
#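 AMA1 (3D7) with his tag at 25 nM final met compounds first, then biotinylated RON2 peptide at 25 nM; detection used donor plus acceptor beads, 10 µg/mL apiece, read by AlphaScreen after 30 min at room temperature.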
# * marks the source's active call; other numbers are inactive results; i = inactive; ? = inconclusive; . = no result given; [ ] = another dose, or the depositor's remark. Unless noted, the call rests on the fitted dose curve; in most records, active means well fitted curve in the direction sought with a large enough effect; inconclusive means small, poorly fitted or top-dose-only effect, or another doubt; inactive means no such curve, though single readings can be large; an effect the other way counts as inactive or inconclusive.
SMILES,Pf growth 48h,Shiga inhibitor,SARS PLpro yeast,CHX counter,Pf growth 96h,AMA1 RON2 block
Cc1ccc(NC(=O)N2CCCC(c3nc(-c4ccc(F)cc4)no3)C2)cc1 (centres undefined),21%,60*,3%,15,66%,-5%
Cc1ccccc1[N+](=O)[O-],30%,.,-6%,.,?,0%
CCN(CC)C(=O)c1cc([N+](=O)[O-])cc2c1-c1ccc([N+](=O)[O-])cc1C2=C(C#N)C#N,15µM*,9,0%,-2,?,-6%
COc1ccc(C(=O)CC(=O)C(=O)Nc2ccccc2)cc1,10%,36,1%,22,-3%,40%
COc1cccc(OC)c1C(=O)NCC12CC3CC(C1)CC(CNC(=O)c1c(OC)cccc1OC)(C3)C2,34%,3,1%,-1,3.3µM*,1%
CCOC(=O)[C@]12CCC=C1N(Cc1ccc3c(c1)OCO3)C(=O)[C@H](CC(=O)NCc1cccc3ccccc13)C2,.,.,.,.,.,-28%
Cc1ccc(/C=N/n2c(-c3cccs3)n[nH]c2=S)cc1,42%,-18,-1%,-2,3%,19%
COc1ccc(C(=O)Nc2ccc(NC(=O)c3cccc(OC)c3)cn2)cc1,?,28,-1%,8,-7%,0%
CCCCC(c1nnnn1CC1CCCO1)N1CCN(c2cccc(C)c2C)CC1 (centres undefined),13µM*,-4,-1%,2,.,-3%
CC(C)c1ccc(NC(=O)NN2CCOCC2)cc1,i,138*,2%,43*,50%,2%
Cc1ccc(NS(=O)(=O)c2ccc3c(c2)NC(=O)CCS3)c(Cl)c1,4.7µM*,-3,1%,-1,?,-1%
CC(C)c1nc(-c2ccc([N+](=O)[O-])cc2)cs1,34%,56*,8%,39*,61%,-2%
Cc1ccc(NC(=O)C2(c3ccccc3)CC2(Cl)Cl)cc1C (centres undefined),?,128*,-26%,66*,?,-2%
COc1cc(OC)cc(C(=O)N[C@H](C(=O)OCC(=O)Nc2cccnc2Cl)C(C)C)c1,6%,.,0%,.,22%,-4%
Cc1ccc(N2C(=O)c3ccccc3C2=O)cc1,7%,91*,-2%,41*,14%,15%
O=C(NNc1nc2cc3c(cc2s1)OCO3)c1ccc(F)cc1,46%,68*,-11%,24*,?,95%
C[C@@H]1CC=C[C@H]2[C@H]1C(=O)N(Cc1ccccc1)[C@H]2c1ccc2ccccc2c1Br,10µM*,7,-4%,-4,?,-9%
CCC(=O)Nc1nc2ccccc2n1CCN(CC)CC,-1%,-5,7%,1,.,8%
Cc1ccc(NNC(=O)Nc2ccc(Cl)cc2)nn1,33%,-10,-17%,1,27%,38%
COc1cc2c(cc1OC)C(c1ccccc1)N(C(=O)c1ccccc1)CC2 (centres undefined),?,.,-5%,-2,-1%,-3%
CN1CCN(C(=O)c2ccc(-c3ccc(F)c(F)c3)c3ccoc23)CC1,.,.,.,.,.,-5%
CCN(CC)S(=O)(=O)c1cc(NC(=O)CNc2cccc(S(=O)(=O)N3CCCC3)c2)ccc1C,12µM*,.,2%,.,?,-12%
Clc1ccc(-c2cc(CSc3ccccc3)on2)cc1,229%,132*,3%,51*,214%,81%
CCCCCOc1ccc(C(=O)OCC(=O)Nc2cc(C)on2)cc1,?,.,0%,.,32%,-14%
CCCOc1ccccc1NC(=O)CC1Nc2ccccc2NC1=O (centres undefined),9.3µM*,9,4%,-3,27%,25%
SMILES,Pf growth 48h,Shiga inhibitor,SARS PLpro yeast,CHX counter,Pf growth 96h,AMA1 RON2 block
CCCC(=O)Nc1ccc(C)c(O)c1,.,-10,-5%,-2,39%,1%
Cc1ncc(CO)c(/C=N/NC(=O)c2ccc(O)cc2)c1O,2.1µM*,-10,16%,12,?,39%
Cc1ccc(C(=O)O)cc1NC(=O)CSc1ncnc2sc3c(c12)CCC3,-3%,13,-1%,-3,13%,3%
CCC1=C(OC(=O)N(CC)CC)N2C(=O)OC(=NCCc3c[nH]c4ccccc34)[C@]2(Cc2ccccc2)[C@H]2C1=CC[C@H]1C(=O)NC(=O)[C@H]12,?,-4,2%,-1,12µM*,-15%
CN(CCO)S(=O)(=O)c1ccc2c(c1)C(=NN)c1cc(S(=O)(=O)N(C)CCO)ccc1-2,-12%,-3,0%,-4,2%,-3%
NC(=S)NNc1ccnc2cc(Cl)ccc12,2.9µM*,-10,-4%,-1,?,-4%
Cc1nc(SCc2nc3c(O)cccc3[nH]2)c2oc3ccccc3c2n1,.,.,-5%,.,.,.
CCNC(=O)C1(C)CCN(C(=O)c2ccccc2C(F)(F)F)C1 (centres undefined),.,.,.,.,.,2%
CN(C)CCn1c(NC(=O)c2ccc(Cl)cc2)nc2ccccc21,?,89*,8%,38*,.,23%
CC(C)CNC(=O)CCc1nc(-c2ccccc2)no1,35%,33*,0%,27*,45%,-12%
CCc1cc2c(=O)n(-c3ccccc3)cnc2s1,25%,105*,2%,53*,8%,11%
CC(C)NC(=O)CCN1C(=O)c2ccccc2Sc2ncccc21,12%,-4,-1%,-3,6.6µM*,-9%
COc1cccc2cc(C(=O)C3=C(O)C(=O)N(CCN4CCOCC4)C3c3ccc(C(C)(C)C)cc3)oc12 (centres undefined),?,1,1%,-8,?,25%
Cc1oc(-c2ccc(-c3ccccc3)cc2)nc1CN1CCN(CC(=O)N(C)C)CC1,0%,108*,0%,52*,-5%,-4%
COc1ccc(N2CC(C(=O)N3CCN(c4ccccc4)CC3)CC2=O)cc1 (centres undefined),-6%,-4,17%,2,?,13%
CNC(=O)C[C@H]1C(=O)N(c2ccc(OC)cc2)C[C@@H]1C,.,.,.,.,.,-3%
Cc1cc(C)n2nc(C(=O)OCC(=O)N3C(C)CCCC3C)nc2n1 (centres undefined),-7%,.,9%,.,8%,4%
Cc1ccc(-c2nc3ccccc3o2)cc1NC(=O)Cc1cccs1,-1%,25,2%,14,1%,1%
CCc1nnc(NC(=O)C2Cc3ccccc3CN2S(=O)(=O)c2ccc(C)cc2)s1 (centres undefined),-19%,59*,3%,37*,?,26%
